Results reported in PubChem BioAssay AID1745845 (National Center for Advancing Translational Sciences (NCATS), 2022).
Among all 360,000 compounds or so, about 2,600 (0.72%) were called active. A call without a number means that no potency is given here. Not shown: some 5% with an inconclusive outcome. Calls come from the whole dose curve; as a rule, active = well fitted inhibition curve with a large enough effect; inconclusive = small, poorly fitted or top-dose-only effect; inactive = no such curve, though single readings can be large or run the other way. The full list was thinned out, with actives kept by preference.
Potency is the fitted concentration of half-maximal effect.

Assay: Primary qHTS for Inhibitors of ATXN expression; note: nearly all actives have a fitted effect of over 55% in size
Settings: HEK-293 ATXN2-luciferase reporter, luminescence, 24 h; series mostly up to 57 µM
Excerpt: University of Utah School of Medicine, Salt Lake City, Utah
Spinocerebellar ataxia type 2 (SCA2) is a multisystem neurodegenerative disease caused by a dominantly acting mutation leading to expansion of a polyQ domain in the ataxin-2 protein (ATXN2). SCA2 patients develop progressive ataxia and later lose function in other neuronal systems. Prominent parkinsonian signs develop in some patients. Like many neurodegenerative disorders, no symptomatic or disease-modifying treatments are known.
The primary objective of the proposed research is to identify compounds inhibiting ATXN2 expression and to test them for efficacy in SCA2 mouse models. We have developed a cell-based assay paired with an in vivo mouse model using identical luciferase expression constructs. This approach takes advantage of an ATXN2-luciferase transgene, with the luciferase gene flanked by the upstream and downstream portions of the ATXN2 gene. Here we describe a 5-7 dose quantitative high thoroughput screen (qHTS) for compounds lowering ATXN2 expression. We screened the NIH Molecular Libraries Small Molecule Repository (MLSMR) and NCGC's mechanistically annotated (MIPE) and drug repurposing (NPC) collections of compounds for lowering expression of an ATXN2-luciferase reporter in HEK-293 cells. The assay is a multiplexed cell viability assay to ensure target reduction in the absence of cytotoxicity. Secondary qHTS assays included a CMV-luciferase reporter expressed in HEK-293 cells as well as a biochemical assay using recombinant luciferase to detect inhibitors of the reporter enzyme. Compounds that inhibit ATXN2 expression but is not cytotoxic were selected for confirmatory and secondary screens.
PROTOCOL TABLE (as described by Inglese J, Shamu CE and Guy RK. 2007)
SEQUENCE No. (e.g., 1, 2, 3, etc.); […] (e.g., Cells, Incubation, Reagent, etc.); VALUE; DESCRIPTION.
1; Cells; 4 uL; white, solid bottom, 1536-well Greiner assay plate.
2; Incubation; 2 hr; 37 degree C in 5% humidified CO2.
3; Compounds; 23 nL; Kalypsis pintool (Wako USA) equipped with a 1536-well pin head.
4; Incubation; 24 hr; 37 degree C in 5% humidified CO2.
5; Reagent; 1 uL; Gly-Phe-7-Amino-4-trifluoromethylcoumarin.
6; Incubation; 30 min; 37 degree C in 5% humidified CO2.
7; Detection; Fluorescence; ViewLux plate reader (PerkinElmer).
8; Reagent; 3 uL; SteadyGlo luciferase solution (Promega).
9; Incubation; 5 min; room temperature.
10; Detection; Luminescence; ViewLux plate reader (PerkinElmer).
NOTES (numbers refer to Sequence numbers above)
1. S2 cells expressing ATXN2-luciferase reporter were suspended in phenol-red free DMEM and dispensed in assay plates using a Multidrop Combi dispenser (Thermo Fisher Scientific).
2. Assay plates were incubated. Evaporation was prevented by covering assay plates with metal lids containing holes to allow gas diffusion.
3. Compounds were added in a dose response manner with the final concentrations of 57, 11.4, 2.28, 0.46, 0.091, 0.018, 0.0037 uM. Vehicle-only plates, with DMSO being pin-transferred to columns 5-48, were inserted uniformly at the beginning and the end of each library to monitor and record any shifts in assay performance.
5. 125 uM Gly-Phe-7-Amino-4-trifluoromethylcoumarin (MP Biomedicals) working concentration was used at a final concentration of 25 uM.
7. To assess cell viability; the assay plates were read using the ViewLux high-throughput CCD imager (PerkinElmer), wherein single end-point fluorescence measurement was acquired (excitation 405/10; emission 540/25 nm).
8. Detection reagent SteadyGlo Luciferase (Promega) was added to the assay plate.
10. Luminescence is then measured on the ViewLux imager equipped with a clear emission filter using a 2 sec exposure. All screening operations were performed on a fully integrated robotic system (Kalypsys) containing one RX-130 and two RX-90 anthropomorphic robotic arms (Staubli).
[…]
For `CC(C)=C[C@@H]1[C@@H](C(=O)OCc2coc(Cc3ccccc3)c2)C1(C)C`, the Potency was “inactive”. With `O=P(OC1=CCCCC1)(c1ccccc1)c1ccccc1` the Potency was “inactive”. In the case of `COC(=O)C1=C(c2ccc(OCc3ccccc3)cc2)C[C@@H]2CC[C@H]1N2C(=O)NCc1ccc(Cl)cc1`, the Potency is reported as “inactive”. With `COC(=O)C1=C(c2ccc(OCc3ccccc3)cc2)C[C@@H]2CC[C@H]1N2C(=O)NCc1cccc(F)c1` the Potency was “inactive”. For `O=S(=O)(O)C(F)(F)C(F)(F)C(F)(F)C(F)(F)F`, the Potency was “inactive”. In the case of `O=C(NCC1=C(c2ccc3ccccc3c2)C[C@@H]2CC[C@H]1N2Cc1ccco1)c1cccs1`, the Potency is reported as “inactive”. For `COc1cccc(C(c2nnnn2-c2ccc3c(c2)OCCO3)N2CCC3(CC2)C(=O)NCN3c2ccccc2)c1OC` (stereo not given), the Potency was “inactive”. For `CC1=C(C(=O)O)N2C(=O)[C@@H](N)[C@H]2SC1`, the Potency was “inactive”. For `CCOC(=O)[C@]12Cc3cc(OC)ccc3[C@H]1N(C(C)C)C(=O)c1ccccc12`, the Potency was 17.8 µM (active). In the case of `O=c1[nH]c2ccccc2n1C1CCN(C(c2ccnc3ccccc23)c2nnnn2Cc2ccccc2)CC1` (stereo not given), the Potency is reported as “inactive”. In the case of `C[C@]12CCC3C(CC[C@H]4C[C@@H](O)CC[C@]34C)C1CC[C@@H]2O` (stereo not given in full), the Potency is reported as “inactive”. For `CC(=O)NC(=O)NC(C)Cc1ccccc1` (stereo not given), the Potency was “inactive”. For `C[C@]12CC[C@H](O)C[C@H]1CC[C@@H]1C2CC[C@]2(C)[C@@H](C3=CC(=O)OC3)[C@@H](O)C[C@]12O` (stereo not given in full), the Potency was 2 µM (active). For `COc1cc(C(=O)N2Cc3ccc(Br)cc3-n3nncc3C2)cc(OC)c1OC`, the Potency was “inactive”. With `O=C(O)COc1ccccc1/C=C1\C(=O)NC(=O)N(CCC2=CCCCC2)C1=O` the Potency was “inactive”. For `NCCc1ccc(S(=O)(=O)F)cc1`, the Potency was “inactive”. In the case of `CC(=Cc1csc(C)n1)[C@@H]1C[C@H]2O[C@]2(C)CCC[C@H](C)[C@@H](O)[C@@H](C)C(=O)C(C)(C)[C@@H](O)CC(=O)O1`, the Potency is reported as “inactive”. For `CC(Cc1ccccc1)NC=O` (stereo not given), the Potency was “inactive”. For `CCCOC(=O)c1cncn1C(C)c1ccccc1` (stereo not given), the Potency was “inactive”. With `S=C(NCCc1ccccc1)N1Cc2cc(N3CCOCC3)ccc2-n2nncc2C1` the Potency was “inactive”. For `Cc1cccc(Cn2cccc(C(=O)Nc3ccc4c(c3)OCCO4)c2=O)c1`, the Potency was “inactive”. For `O=c1[nH]c2ccccc2n1C1CCN(C(c2ccccc2)c2nnnn2Cc2ccccc2)CC1` (stereo not given), the Potency was 25.1 µM (active). In the case of `CCOC(=O)[C@]12Cc3ccccc3[C@H]1N(C1CCCCC1)C(=O)c1cc(OC)ccc12`, the Potency is reported as 7.94 µM (active). With `CCCn1c(C(=O)c2ccccc2OC)nc2ccccc21` the Potency was “inactive”. In the case of `Cc1ncsc1CCCl`, the Potency is reported as “inactive”. In the case of `O=C1NC(=O)N(CCc2ccc(F)cc2)C(=O)/C1=C/C=C/c1ccccc1`, the Potency is reported as 10 µM (active). For `COC1C(O)C(C)OC(OC2CCC3(C=O)C(CCC4C3CCC3(C)C(C5=CC(=O)OC5)CCC43O)C2)C1O` (stereo not given), the Potency was “inactive”. For `CO[C@]12CC[C@@]3(C[C@@H]1[C@](C)(O)C(C)(C)C)[C@@H]1Cc4ccc(O)c5c4[C@@]3(CCN1CC1CC1)[C@H]2O5`, the Potency was 35.5 µM (active). With `O=C(N/N=C/c1ccc([N+](=O)[O-])o1)c1cc([N+](=O)[O-])cc([N+](=O)[O-])c1O` the Potency was “inactive”. With `CC1N=C(N)OC1c1ccccc1` (stereo not given) the Potency was “inactive”. With `CCC(C)(O)C(=O)OC1C(=O)OC2CC3C(C)=CC(=O)C(O)C3(C)C3C4(O)OCC23C1C(C)C4O` (stereo not given) the Potency was 0.168 µM (active). For `CCCCC1C(=O)NC(=O)N(C2CCCCC2)C1=O` (stereo not given), the Potency was “inactive”. In the case of `Oc1ccc2c3c1OC1[C@H](O)CC[C@@]4(O)[C@@H](C2)N(CC2CC2)CC[C@]314` (stereo not given in full), the Potency is reported as “inactive”. With `CSCCC(c1nnnn1C(C)(C)C)N1CCC(n2c(=O)[nH]c3ccccc32)CC1` (stereo not given) the Potency was “inactive”. For `COC(=O)CN(CCCl)P1(=O)OCCCN1CCCl` (stereo not given), the Potency was “inactive”. With `O=C(NC1CCCCC1)N1Cc2cc(N3CCCCC3)ccc2-n2nncc2C1` the Potency was “inactive”. With `CC[N+]1(CCOC(=O)C(O)(c2ccccc2)c2ccccc2)CCCCC1` the Potency was “inactive”. For `CNC(=S)N/N=C1\C2CN3CCN(C2)CC1(c1ccccc1)C3`, the Potency was “inactive”. In the case of `CC(Cc1ccccc1)NCCC(c1ccccc1)c1ccccc1` (stereo not given), the Potency is reported as 28.2 µM (active). For `O=C1NC(=O)N(c2ccc(F)cc2)C(=O)/C1=C/c1ccc2c(c1)CCCN2Cc1ccccc1`, the Potency was “inactive”.
